# According to PubChem BioAssay:
# Values joined by “and” are separate entries in the source; they are usually repeats but may differ in a detail not shown here. Equal entries are not always repeated. Results filed as inconclusive are left out. More than one record can exist for a structure, and the calls need not agree. Active and inactive are the calls of the source.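 The calls were made as follows, unless noted: active = normalized viability below 100% at a tested concentration; inactive = the rest.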
# Tests used:
# [1] = liver-stage malaria parasite load reduction – cell-based, known kinase inhibitor set, luminescence, hepatoma host viability (AID 624392; call rule not given here;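 also: infected cells incubated roughly two days before readout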); details: Plasmodium liver stage in hepatoma cells, luciferase luminescence, concentration not given here; liver cell % of control: measured here: host liver cell viability; parasite % of control: stronger effect = lower value
# [2] = viability loss in pontine glioma line – cell-based, SU-DIPG-XVII, MIPE5.0, CellTiter-Glo, qHTS, dose response (AID 1347060; cut-off not given, nearly all actives have AC50 up to about 26 µM;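 as to AC50: cells exposed to compound for 48 hours before viability readout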); details: CellTiter-Glo ATP luminescence
# [3] = viability loss in pontine glioma line – cell-based, SU-DIPG-XXV, MIPE5.0, CellTiter-Glo, qHTS, dose response (AID 1347065; cut-off not given, nearly all actives have AC50 up to about 26 µM;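 also: cells exposed to compound for 48 hours before ATP readout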); details: CellTiter-Glo ATP luminescence
# [4] = JHH-DIPG-1 glioma cell viability, MIPE5.0 library, CellTiter-Glo luminescence, qHTS (AID 1347067; cut-off not given, nearly all actives have AC50 up to about 26 µM;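 also: cells exposed to compound for 48 hours before readout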); details: JHH-DIPG-1 glioma viability, CellTiter-Glo ATP luminescence
# [5] = growth inhibition of DIPG cells – cell-based, MIPE5.0 library, qHTS (AID 1347068; cut-off not given, nearly all actives have IC50 up to about 30 µM;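 as to IC50: cells exposed to compound for 48 hours before viability readout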); details: SU-DIPG-XXV viability
# [6] = viability loss with induced miR-34 in A549 – imaging, A549 dox-inducible miR-34, nuclei and caspase counts, primary screen (AID 1347080;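 active = compounds whose cell count with miR-34 switched on is under 0.7 times the count with it off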); details: A549 miR-34 inducible, Hoechst nuclei count, 48 h
# [7] = compounds altering HSF1 focus formation in cells – imaging, Selleck Cancer Library (AID 1347162; in the data active = plate-normalised HSF1 focus index below about 0.46); details: human cells, HSF1 nuclear foci imaging, at 10 µM; SSMD: measured here: HSF1 foci SSMD mean; cell count: measured here: cell number; plate-normalised HSF1 focus index: stronger effect = lower value
# [8] = MELAS cybrid and Rieske KO viability enhancers – cell-based, MELAS cybrids, Rieske KO mouse fibroblasts, CellTiter-Glo, primary screen (AID 1508586;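 active = mean z-score across replicates of 1.96 or higher in either the MELAS or the Rieske mutant cell line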;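 also: z relative to plate mean and SD of compound and empty wells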); details: low glucose
# [9] = drug combination growth inhibition, ovarian cancer – cell-based, oncology-focused library, rucaparib conditional, profiling panel (AID 1508598); details: patient-derived ovarian cancer cells, CellTiter-Glo viability, 144 h, stronger effect = lower value
compound,measurement,setting,value
O=C(Nc1cccc(Cl)c1)Nc1ncc(CCNc2ncnc3ccsc23)s1,liver cell % of control,[1],68.4% and 82.5% and 102%
same,parasite % of control,[1],0.394% (inactive) and 0.318% (inactive) and 0.473% (active)
same,AC50,[2],0.0166 µM (active)
same,AC50,[3],0.525 µM (active)
same,AC50,[4],16.6 µM (active)
same,IC50,[5],11.8 µM (active)
same,fold change,"[6]; stronger effect = lower value, cell number ratio, induced over uninduced",1.06 (inactive)
same,fold change,[6]; measured here: relative caspase fold change +Dox/-Dox,1.09
same,cell count,"[6]; measured here: total cells with miR-34 induction, stronger effect = lower value",2320
same,cell count,[6]; measured here: total cells without miR-34 induction,2200
same,SSMD,[7],1.43
same,cell count,[7],7300
same,plate-normalised HSF1 focus index,[7],1.08 (inactive)
same,z-score,"[8]; MELAS cybrid survival, CellTiter-Glo 48 h, stronger effect = higher value",-0.144 (inactive)
same,z-score,"[8]; Rieske KO mouse fibroblast survival, CellTiter-Glo 72 h",-1.82
same,viability,"[9]; at 0.000305 µM, OCI-C5x cells, with rucaparib 10 µM, 100% = cells with rucaparib alone",108% (inactive)
same,viability,"[9]; at 0.000305 µM, OCI-C5x cells, without rucaparib",107% (inactive)
same,viability,"[9]; at 0.000305 µM, OCI-P5x cells, with rucaparib 20 µM, 100% = cells with rucaparib alone",122% (inactive)
same,viability,"[9]; at 0.000305 µM, OCI-P5x cells, without rucaparib",122% (inactive)
same,viability,"[9]; at 0.00122 µM, OCI-C5x cells, with rucaparib 10 µM, 100% = cells with rucaparib alone",98.1% (active)
same,viability,"[9]; at 0.00122 µM, OCI-C5x cells, without rucaparib",97.4% (active)
same,viability,"[9]; at 0.00122 µM, OCI-P5x cells, with rucaparib 20 µM, 100% = cells with rucaparib alone",115% (inactive)
same,viability,"[9]; at 0.00122 µM, OCI-P5x cells, without rucaparib",94.7% (active)
same,viability,"[9]; at 0.00488 µM, OCI-C5x cells, with rucaparib 10 µM, 100% = cells with rucaparib alone",95.1% (active)
same,viability,"[9]; at 0.00488 µM, OCI-C5x cells, without rucaparib",96.5% (active)
same,viability,"[9]; at 0.00488 µM, OCI-P5x cells, with rucaparib 20 µM, 100% = cells with rucaparib alone",112% (inactive)
same,viability,"[9]; at 0.00488 µM, OCI-P5x cells, without rucaparib",91.7% (active)
same,viability,"[9]; at 0.0195 µM, OCI-C5x cells, with rucaparib 10 µM, 100% = cells with rucaparib alone",112% (inactive)
same,viability,"[9]; at 0.0195 µM, OCI-C5x cells, without rucaparib",109% (inactive)
same,viability,"[9]; at 0.0195 µM, OCI-P5x cells, with rucaparib 20 µM, 100% = cells with rucaparib alone",99.4% (active)
same,viability,"[9]; at 0.0195 µM, OCI-P5x cells, without rucaparib",85.1% (active)
same,viability,"[9]; at 0.0781 µM, OCI-C5x cells, with rucaparib 10 µM, 100% = cells with rucaparib alone",91.8% (active)
same,viability,"[9]; at 0.0781 µM, OCI-C5x cells, without rucaparib",109% (inactive)
same,viability,"[9]; at 0.0781 µM, OCI-P5x cells, with rucaparib 20 µM, 100% = cells with rucaparib alone",99.1% (active)
same,viability,"[9]; at 0.0781 µM, OCI-P5x cells, without rucaparib",85.1% (active)
same,viability,"[9]; at 0.313 µM, OCI-C5x cells, with rucaparib 10 µM, 100% = cells with rucaparib alone",91.9% (active)
same,viability,"[9]; at 0.313 µM, OCI-C5x cells, without rucaparib",103% (inactive)
same,viability,"[9]; at 0.313 µM, OCI-P5x cells, with rucaparib 20 µM, 100% = cells with rucaparib alone",96.5% (active)
same,viability,"[9]; at 0.313 µM, OCI-P5x cells, without rucaparib",81.4% (active)
same,viability,"[9]; at 1.25 µM, OCI-C5x cells, with rucaparib 10 µM, 100% = cells with rucaparib alone",94.3% (active)
same,viability,"[9]; at 1.25 µM, OCI-C5x cells, without rucaparib",108% (inactive)
same,viability,"[9]; at 1.25 µM, OCI-P5x cells, with rucaparib 20 µM, 100% = cells with rucaparib alone",97.9% (active)
same,viability,"[9]; at 1.25 µM, OCI-P5x cells, without rucaparib",88.4% (active)
same,viability,"[9]; at 5 µM, OCI-C5x cells, with rucaparib 10 µM, 100% = cells with rucaparib alone",170% (inactive)
same,viability,"[9]; at 5 µM, OCI-C5x cells, without rucaparib",150% (inactive)
same,viability,"[9]; at 5 µM, OCI-P5x cells, with rucaparib 20 µM, 100% = cells with rucaparib alone",51.5% (active)
same,viability,"[9]; at 5 µM, OCI-P5x cells, without rucaparib",61.4% (active)
Cc1c(F)cc(C(=O)NC2CC2)cc1-c1c(F)cn2c(C(C)(C)C)nnc2c1F,outcome,[2],inactive
same,outcome,[3],inactive
same,outcome,[4],inactive
same,outcome,[5],inactive
Cn1cc(C2=C(c3cn(C)c4cc([N+](=O)[O-])ccc34)C(=O)NC2=O)c2ccccc21,AC50,[2],0.332 µM (active)
same,AC50,[3],0.263 µM (active)
same,AC50,[4],0.468 µM (active)
same,IC50,[5],4.68 µM (active)
Cn1nccc1Nc1nccc(-c2cc3c(s2)C(C)(C)N(CCN2CCOCC2)C3=O)n1,AC50,[2],5.25 µM (active)
same,AC50,[3],10.5 µM (active)
same,AC50,[4],2.09 µM (active)
same,outcome,[5],inactive
CCCS(=O)(=O)c1nc(NC2CC2)cc(-c2ccc3c(ccn3C3CC(C)(C)NC(C)(C)C3)c2)n1,AC50,[2],3.93 µM (active)
same,AC50,[3],2.78 µM (active)
same,AC50,[4],2.78 µM (active)
same,IC50,[5],3.12 µM (active)
Cn1c(-c2ccccc2C(F)(F)F)nnc1C12CCC(c3noc(C4CC(F)(F)C4)n3)(CC1)CC2,outcome,[2],inactive
same,outcome,[3],inactive
same,outcome,[4],inactive
same,outcome,[5],inactive
CCc1ccc2nc(Nc3cc(Cc4ccccc4)nc(NC4CCC(O)CC4)n3)sc2c1 (centres undefined),AC50,[2],26.3 µM (active)
same,AC50,[3],18.6 µM (active)
same,AC50,[4],20.9 µM (active)
same,outcome,[5],inactive
CC(C)(C)Sc1c(CC(C)(C)C(=O)O)n(Cc2ccc(Cl)cc2)c2ccc(OCc3ccc4ccccc4n3)cc12,AC50,[2],20.9 µM (active)
same,AC50,[3],20.9 µM (active)
same,AC50,[4],18.6 µM (active)
same,outcome,[5],inactive
O=C(Cc1ccccc1)Nc1nnc(CCSCCc2nnc(NC(=O)Cc3ccccc3)s2)s1,outcome,[2],inactive
same,AC50,[3],11.8 µM (active)
same,AC50,[4],14.8 µM (active)
same,outcome,[5],inactive
